# Paper PMC7862700, “An all-to-all approach to the identification of sequence-specific readers for epigenetic DNA modifications on cytosine”
# What was measured:
# Experiment in all cases: DAPPL (digital affinity profiling via proximity ligation, sequencing); 10 mM Tris-HCl pH 7.5, 50 mM NaCl, 1 mM DTT, 4% glycerol, room temperature, 30 min; GST-TFs on glutathione beads, 16-mer random dsDNA library, 0.1% formaldehyde crosslink after washing; high values mean tight binding
# [1] = target: T1, FLI1 (Homo sapiens, UniProt Q01543 1-452); details: protein: recombinant; tags: N-terminal GST; dsDNA, one strand shown
# T1 sequence: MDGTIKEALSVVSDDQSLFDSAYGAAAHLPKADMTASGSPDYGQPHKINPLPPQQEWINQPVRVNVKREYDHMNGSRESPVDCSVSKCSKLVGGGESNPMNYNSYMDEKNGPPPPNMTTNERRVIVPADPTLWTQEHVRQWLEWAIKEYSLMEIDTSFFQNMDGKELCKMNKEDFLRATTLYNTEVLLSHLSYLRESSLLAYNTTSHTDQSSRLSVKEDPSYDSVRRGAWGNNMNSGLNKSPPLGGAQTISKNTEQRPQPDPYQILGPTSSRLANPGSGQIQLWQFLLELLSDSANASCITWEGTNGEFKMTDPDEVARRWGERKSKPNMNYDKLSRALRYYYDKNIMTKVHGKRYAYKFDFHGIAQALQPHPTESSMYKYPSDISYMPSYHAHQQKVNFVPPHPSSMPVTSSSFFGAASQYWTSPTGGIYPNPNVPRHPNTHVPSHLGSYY
# Method in brief: (§1)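 Human transcription factors fused to GST were expressed in yeast, captured on glutathione beads, given DNA barcodes and pooled with a GST-only negative control. Pools were incubated with 200 nmole of a 16-mer random double-stranded DNA library in Tris/NaCl/DTT/glycerol buffer at room temperature for 30 min. They were then washed, crosslinked with 0.1% formaldehyde, proximity-ligated (BsaI/T4 ligase, 1 h, 37 °C), PCR-amplified and sequenced on an Illumina NextSeq500. Binding signal is each 6-mer's read frequency for a factor divided by its frequency for the GST control.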
# [2] = target: T2, ELK1 (Homo sapiens, UniProt P19419 1-428); details: protein: recombinant; tags: N-terminal GST; dsDNA, one strand shown
# T2 sequence: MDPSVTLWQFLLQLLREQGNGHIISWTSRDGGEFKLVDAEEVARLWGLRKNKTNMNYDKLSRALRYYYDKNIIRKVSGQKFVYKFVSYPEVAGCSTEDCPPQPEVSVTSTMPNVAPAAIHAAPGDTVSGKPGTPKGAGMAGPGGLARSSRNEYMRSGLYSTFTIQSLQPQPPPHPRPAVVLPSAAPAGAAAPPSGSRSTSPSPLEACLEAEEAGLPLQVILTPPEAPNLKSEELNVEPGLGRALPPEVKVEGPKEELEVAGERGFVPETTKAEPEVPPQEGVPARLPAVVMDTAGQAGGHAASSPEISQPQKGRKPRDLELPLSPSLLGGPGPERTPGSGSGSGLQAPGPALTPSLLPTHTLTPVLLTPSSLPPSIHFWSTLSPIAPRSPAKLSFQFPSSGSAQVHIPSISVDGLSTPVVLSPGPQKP
# Method in brief: as §1
# [3] = target: T3, GABPA (Homo sapiens, UniProt Q06546 1-454); details: protein: recombinant; tags: N-terminal GST; dsDNA, one strand shown
# T3 sequence: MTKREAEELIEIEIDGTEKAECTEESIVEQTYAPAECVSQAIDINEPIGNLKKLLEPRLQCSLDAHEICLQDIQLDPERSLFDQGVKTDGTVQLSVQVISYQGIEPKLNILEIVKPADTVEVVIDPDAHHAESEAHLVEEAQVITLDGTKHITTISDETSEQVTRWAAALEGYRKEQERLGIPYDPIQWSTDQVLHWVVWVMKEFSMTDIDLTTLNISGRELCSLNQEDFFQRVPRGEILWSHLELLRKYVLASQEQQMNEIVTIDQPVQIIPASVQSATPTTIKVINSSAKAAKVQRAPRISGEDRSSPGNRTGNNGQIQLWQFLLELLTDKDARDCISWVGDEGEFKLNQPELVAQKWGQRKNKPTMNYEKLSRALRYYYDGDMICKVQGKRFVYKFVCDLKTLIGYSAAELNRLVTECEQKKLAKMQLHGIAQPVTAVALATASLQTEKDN
# Method in brief: as §1
# [4] = target: T4, ERG (Homo sapiens, UniProt P11308 1-479); details: protein: recombinant; tags: N-terminal GST; dsDNA, one strand shown
# T4 sequence: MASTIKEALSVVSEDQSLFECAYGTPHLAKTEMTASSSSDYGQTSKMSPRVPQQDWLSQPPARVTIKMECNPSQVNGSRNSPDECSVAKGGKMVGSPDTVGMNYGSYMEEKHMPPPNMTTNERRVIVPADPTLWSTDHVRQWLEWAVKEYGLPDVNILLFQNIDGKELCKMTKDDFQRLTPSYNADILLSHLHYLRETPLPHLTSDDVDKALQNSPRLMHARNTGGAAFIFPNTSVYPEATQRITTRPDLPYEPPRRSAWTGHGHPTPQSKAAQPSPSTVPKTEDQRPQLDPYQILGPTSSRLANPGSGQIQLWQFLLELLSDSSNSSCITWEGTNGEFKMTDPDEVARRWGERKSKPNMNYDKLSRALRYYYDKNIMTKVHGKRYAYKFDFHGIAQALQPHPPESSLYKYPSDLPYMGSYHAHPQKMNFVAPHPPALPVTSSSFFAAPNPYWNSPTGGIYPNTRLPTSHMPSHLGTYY
# Method in brief: as §1
# [5] = target: ELF1 (Homo sapiens, UniProt P32519 1-619); details: protein: recombinant; tags: N-terminal GST; dsDNA, one strand shown
# Method in brief: as §1
# [6] = target: T5, EHF (Homo sapiens, UniProt Q9NZC4 1-300); details: protein: recombinant; tags: N-terminal GST; dsDNA, one strand shown
# T5 sequence: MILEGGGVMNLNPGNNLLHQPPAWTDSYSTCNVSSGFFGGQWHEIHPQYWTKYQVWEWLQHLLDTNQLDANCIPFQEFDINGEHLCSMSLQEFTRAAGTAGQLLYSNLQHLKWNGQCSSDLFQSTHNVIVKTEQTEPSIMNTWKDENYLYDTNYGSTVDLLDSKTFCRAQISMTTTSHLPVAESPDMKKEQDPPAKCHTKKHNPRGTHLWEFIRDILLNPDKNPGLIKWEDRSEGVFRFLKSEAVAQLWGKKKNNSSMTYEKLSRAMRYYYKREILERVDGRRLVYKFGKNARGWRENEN
# Method in brief: as §1
# [7] = target: SPI1 (Homo sapiens, UniProt P17947 1-270); details: protein: recombinant; tags: N-terminal GST; dsDNA, one strand shown
# Method in brief: as §1
# [8] = target: SPIB (Homo sapiens, UniProt Q01892 1-262); details: protein: recombinant; tags: N-terminal GST; dsDNA, one strand shown
# Method in brief: as §1
# [9] = target: T6, ELK3 (Homo sapiens, UniProt P41970 1-407); details: protein: recombinant; tags: N-terminal GST; dsDNA, one strand shown
# T6 sequence: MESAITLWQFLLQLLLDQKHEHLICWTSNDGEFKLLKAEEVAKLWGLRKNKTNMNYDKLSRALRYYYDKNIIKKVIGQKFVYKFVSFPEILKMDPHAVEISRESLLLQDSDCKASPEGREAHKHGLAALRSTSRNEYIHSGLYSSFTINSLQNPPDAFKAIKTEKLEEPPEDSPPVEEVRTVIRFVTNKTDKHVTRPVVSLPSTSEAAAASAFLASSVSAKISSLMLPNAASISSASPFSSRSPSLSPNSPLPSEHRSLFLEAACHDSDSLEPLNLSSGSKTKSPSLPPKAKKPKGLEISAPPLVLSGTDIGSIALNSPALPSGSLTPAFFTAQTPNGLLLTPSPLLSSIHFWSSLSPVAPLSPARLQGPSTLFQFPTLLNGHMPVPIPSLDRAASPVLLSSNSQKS
# Method in brief: as §1
# [10] = target: T7, FEV (Homo sapiens, UniProt Q99581 1-238); details: protein: recombinant; tags: N-terminal GST; dsDNA, one strand shown
# T7 sequence: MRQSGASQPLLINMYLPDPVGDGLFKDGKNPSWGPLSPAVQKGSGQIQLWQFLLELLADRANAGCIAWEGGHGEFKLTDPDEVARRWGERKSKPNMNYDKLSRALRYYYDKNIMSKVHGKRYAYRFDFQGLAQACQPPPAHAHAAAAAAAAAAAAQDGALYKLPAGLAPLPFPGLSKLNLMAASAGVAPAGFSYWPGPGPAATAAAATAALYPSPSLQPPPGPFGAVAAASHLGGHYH
# Method in brief: as §1
# [11] = target: ETV5 (Homo sapiens, UniProt P41161 1-510); details: protein: recombinant; tags: N-terminal GST; dsDNA, one strand shown
# Method in brief: as §1
# [12] = target: HSF1 (Homo sapiens, UniProt Q00613 1-529); details: protein: recombinant; tags: N-terminal GST; chain copies: 3; dsDNA, one strand shown
# Method in brief: as §1
# [13] = target: T8, SPIC (Homo sapiens, UniProt Q8N5J4 1-248); details: protein: recombinant; tags: N-terminal GST; dsDNA, one strand shown
# T8 sequence: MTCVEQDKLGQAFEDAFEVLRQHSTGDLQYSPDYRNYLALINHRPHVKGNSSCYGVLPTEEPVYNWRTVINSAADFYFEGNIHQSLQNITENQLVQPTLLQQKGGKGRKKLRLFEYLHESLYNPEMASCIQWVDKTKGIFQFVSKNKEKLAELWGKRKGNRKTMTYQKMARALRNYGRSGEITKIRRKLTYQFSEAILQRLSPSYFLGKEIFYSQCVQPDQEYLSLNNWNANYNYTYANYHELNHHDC
# Method in brief: as §1
# [14] = target: ELF4 (Homo sapiens, UniProt Q99607 1-663); details: protein: recombinant; tags: N-terminal GST; dsDNA, one strand shown
# Method in brief: as §1
# [15] = target: T9, ELK4 (Homo sapiens, UniProt P28324-2 1-405); details: protein: recombinant; tags: N-terminal GST; dsDNA, one strand shown
# T9 sequence: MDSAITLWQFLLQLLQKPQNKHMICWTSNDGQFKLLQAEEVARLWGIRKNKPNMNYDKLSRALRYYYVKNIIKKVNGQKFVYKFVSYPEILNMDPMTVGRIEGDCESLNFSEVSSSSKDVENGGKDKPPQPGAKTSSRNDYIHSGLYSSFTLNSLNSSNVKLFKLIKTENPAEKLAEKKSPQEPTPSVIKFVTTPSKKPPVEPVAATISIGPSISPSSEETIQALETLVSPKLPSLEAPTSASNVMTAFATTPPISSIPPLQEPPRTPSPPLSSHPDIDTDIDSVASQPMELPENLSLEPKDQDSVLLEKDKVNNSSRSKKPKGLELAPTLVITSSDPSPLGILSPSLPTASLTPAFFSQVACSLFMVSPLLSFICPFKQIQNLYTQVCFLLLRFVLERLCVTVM
# Method in brief: as §1
# [16] = target: T10, ETV2 (Homo sapiens, UniProt O00321 1-342); details: protein: recombinant; tags: N-terminal GST; dsDNA, one strand shown
# T10 sequence: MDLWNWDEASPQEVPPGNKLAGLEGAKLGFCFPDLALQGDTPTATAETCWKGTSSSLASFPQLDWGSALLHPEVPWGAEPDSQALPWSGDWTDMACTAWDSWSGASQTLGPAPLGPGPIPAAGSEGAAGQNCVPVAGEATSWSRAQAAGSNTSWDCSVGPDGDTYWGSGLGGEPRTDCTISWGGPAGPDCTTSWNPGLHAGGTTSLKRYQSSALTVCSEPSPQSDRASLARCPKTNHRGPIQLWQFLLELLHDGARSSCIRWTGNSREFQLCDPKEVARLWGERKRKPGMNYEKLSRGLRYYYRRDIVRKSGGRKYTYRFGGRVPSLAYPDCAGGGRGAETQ
# Method in brief: as §1
# [17] = target: T11, ELF3 (Homo sapiens, UniProt P78545 1-371); details: protein: recombinant; tags: N-terminal GST; dsDNA, one strand shown
# T11 sequence: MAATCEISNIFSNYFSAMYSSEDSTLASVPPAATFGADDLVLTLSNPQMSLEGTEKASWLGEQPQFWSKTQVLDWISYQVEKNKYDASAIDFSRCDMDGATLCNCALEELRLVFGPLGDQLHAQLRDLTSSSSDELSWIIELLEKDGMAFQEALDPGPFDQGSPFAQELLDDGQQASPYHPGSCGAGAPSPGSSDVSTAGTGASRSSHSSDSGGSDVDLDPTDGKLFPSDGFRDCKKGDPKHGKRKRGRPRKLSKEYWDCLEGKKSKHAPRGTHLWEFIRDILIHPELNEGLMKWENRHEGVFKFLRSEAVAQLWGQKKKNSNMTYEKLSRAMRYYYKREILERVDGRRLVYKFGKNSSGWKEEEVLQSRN
# Method in brief: as §1
# [18] = target: CRX (Homo sapiens, UniProt O43186 1-299); details: protein: recombinant; tags: N-terminal GST; dsDNA, one strand shown
# Method in brief: as §1
# [19] = target: ETV1 (Homo sapiens, UniProt P50549 1-477); details: protein: recombinant; tags: N-terminal GST; dsDNA, one strand shown
# Method in brief: as §1
# ELF4, sequence (Q99607 whole entry): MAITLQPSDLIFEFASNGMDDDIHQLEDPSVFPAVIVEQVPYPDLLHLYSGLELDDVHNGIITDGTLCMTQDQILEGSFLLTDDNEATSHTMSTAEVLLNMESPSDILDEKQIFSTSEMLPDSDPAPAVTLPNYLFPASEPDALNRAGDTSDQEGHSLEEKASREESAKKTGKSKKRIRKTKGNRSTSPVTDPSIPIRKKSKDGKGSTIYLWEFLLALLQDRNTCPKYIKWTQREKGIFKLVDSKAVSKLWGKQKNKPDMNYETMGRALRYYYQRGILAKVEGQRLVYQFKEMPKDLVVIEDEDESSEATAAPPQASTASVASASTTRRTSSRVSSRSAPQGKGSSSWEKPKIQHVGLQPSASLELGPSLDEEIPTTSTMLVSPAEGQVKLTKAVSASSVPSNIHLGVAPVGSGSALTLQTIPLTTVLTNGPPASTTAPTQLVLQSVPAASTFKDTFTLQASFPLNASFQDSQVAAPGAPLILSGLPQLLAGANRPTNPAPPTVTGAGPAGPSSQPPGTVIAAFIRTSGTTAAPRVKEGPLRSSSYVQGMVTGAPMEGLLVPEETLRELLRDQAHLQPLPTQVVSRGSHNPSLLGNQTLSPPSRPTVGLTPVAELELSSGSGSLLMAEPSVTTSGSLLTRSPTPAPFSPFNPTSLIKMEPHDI
# SPIB, sequence (Q01892 whole entry): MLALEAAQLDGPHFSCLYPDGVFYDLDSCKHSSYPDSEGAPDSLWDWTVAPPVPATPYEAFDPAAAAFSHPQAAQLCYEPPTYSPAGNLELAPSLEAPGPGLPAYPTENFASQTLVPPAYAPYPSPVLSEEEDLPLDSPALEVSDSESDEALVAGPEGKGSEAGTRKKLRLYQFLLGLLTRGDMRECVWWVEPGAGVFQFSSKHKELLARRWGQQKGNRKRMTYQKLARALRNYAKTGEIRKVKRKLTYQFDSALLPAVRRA
# HSF1, sequence (Q00613 whole entry): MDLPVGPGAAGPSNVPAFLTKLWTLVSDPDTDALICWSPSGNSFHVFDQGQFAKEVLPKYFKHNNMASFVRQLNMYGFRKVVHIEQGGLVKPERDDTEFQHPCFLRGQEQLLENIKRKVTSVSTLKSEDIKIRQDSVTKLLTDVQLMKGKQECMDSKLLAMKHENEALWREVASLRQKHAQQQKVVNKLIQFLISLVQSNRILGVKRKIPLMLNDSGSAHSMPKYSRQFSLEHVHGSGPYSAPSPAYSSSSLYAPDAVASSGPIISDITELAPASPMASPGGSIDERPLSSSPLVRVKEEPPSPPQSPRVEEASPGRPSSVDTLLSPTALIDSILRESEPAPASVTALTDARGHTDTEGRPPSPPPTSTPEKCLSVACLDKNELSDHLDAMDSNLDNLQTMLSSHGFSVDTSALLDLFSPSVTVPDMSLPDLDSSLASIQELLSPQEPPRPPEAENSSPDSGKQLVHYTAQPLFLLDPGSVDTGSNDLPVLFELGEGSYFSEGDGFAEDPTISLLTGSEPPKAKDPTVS
# CRX, sequence (O43186 whole entry): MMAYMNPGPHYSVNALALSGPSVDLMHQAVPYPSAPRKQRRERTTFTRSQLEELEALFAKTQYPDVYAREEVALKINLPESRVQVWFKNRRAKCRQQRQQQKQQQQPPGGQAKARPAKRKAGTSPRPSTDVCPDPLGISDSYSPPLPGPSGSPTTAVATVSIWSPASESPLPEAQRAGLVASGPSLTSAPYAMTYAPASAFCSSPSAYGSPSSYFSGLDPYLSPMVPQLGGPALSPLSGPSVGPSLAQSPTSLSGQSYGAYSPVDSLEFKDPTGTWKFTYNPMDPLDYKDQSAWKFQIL
# ETV5, sequence (P41161 whole entry): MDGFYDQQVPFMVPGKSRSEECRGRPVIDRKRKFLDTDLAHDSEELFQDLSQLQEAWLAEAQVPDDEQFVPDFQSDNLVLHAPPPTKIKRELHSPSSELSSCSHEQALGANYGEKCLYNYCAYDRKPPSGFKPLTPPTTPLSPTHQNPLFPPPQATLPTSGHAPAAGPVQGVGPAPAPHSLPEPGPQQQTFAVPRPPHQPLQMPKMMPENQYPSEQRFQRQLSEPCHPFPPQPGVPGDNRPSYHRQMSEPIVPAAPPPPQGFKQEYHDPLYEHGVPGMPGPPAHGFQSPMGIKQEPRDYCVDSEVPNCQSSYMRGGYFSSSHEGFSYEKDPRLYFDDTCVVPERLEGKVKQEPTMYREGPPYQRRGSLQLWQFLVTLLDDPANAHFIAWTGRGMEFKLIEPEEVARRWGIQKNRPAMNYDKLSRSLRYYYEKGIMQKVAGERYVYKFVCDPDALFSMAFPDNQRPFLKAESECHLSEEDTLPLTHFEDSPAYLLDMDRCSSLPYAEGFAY
# ELF1, sequence (P32519 whole entry): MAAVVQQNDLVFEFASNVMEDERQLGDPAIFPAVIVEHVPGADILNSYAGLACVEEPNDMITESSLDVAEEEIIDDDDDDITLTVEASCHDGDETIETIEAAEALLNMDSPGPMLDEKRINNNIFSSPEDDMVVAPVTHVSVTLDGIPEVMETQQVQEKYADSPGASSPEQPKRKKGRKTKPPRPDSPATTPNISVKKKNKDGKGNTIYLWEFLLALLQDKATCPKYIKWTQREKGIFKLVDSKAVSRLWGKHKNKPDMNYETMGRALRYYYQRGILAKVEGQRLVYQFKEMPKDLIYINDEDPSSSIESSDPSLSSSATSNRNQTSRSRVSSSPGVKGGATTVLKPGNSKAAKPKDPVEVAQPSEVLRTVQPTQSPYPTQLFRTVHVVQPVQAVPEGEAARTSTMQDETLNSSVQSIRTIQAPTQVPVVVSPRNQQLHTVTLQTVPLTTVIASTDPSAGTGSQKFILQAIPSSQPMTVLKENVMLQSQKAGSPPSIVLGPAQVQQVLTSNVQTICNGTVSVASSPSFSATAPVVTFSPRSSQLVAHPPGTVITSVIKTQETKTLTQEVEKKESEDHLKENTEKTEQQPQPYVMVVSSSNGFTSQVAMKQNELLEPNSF
# ETV1, sequence (P50549 whole entry): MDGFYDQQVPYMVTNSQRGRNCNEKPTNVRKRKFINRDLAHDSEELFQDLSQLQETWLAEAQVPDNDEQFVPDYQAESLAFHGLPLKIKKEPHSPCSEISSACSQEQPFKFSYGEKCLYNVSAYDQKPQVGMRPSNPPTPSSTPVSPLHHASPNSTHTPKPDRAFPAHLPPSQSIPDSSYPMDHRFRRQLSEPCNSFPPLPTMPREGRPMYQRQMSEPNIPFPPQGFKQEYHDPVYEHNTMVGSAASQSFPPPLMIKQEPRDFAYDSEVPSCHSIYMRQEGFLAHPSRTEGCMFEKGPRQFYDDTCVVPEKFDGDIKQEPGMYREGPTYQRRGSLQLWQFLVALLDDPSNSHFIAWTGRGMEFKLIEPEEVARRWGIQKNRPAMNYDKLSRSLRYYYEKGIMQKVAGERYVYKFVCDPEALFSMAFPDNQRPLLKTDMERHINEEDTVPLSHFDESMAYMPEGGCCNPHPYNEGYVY
sequence,measurement,setting,value
CTTAAC,binding signal,[1],"1.21 fold enrichment (6-mer frequency, TF over GST control)"
same,binding signal,[2],"1.17 fold enrichment (6-mer frequency, TF over GST control)"
same,binding signal,[3],"1.28 fold enrichment (6-mer frequency, TF over GST control)"
same,binding signal,[4],"1.26 fold enrichment (6-mer frequency, TF over GST control)"
same,binding signal,[5],"1.35 fold enrichment (6-mer frequency, TF over GST control)"
same,binding signal,[6],"1.26 fold enrichment (6-mer frequency, TF over GST control)"
same,binding signal,[7],"1.32 fold enrichment (6-mer frequency, TF over GST control)"
same,binding signal,[8],"1.4 fold enrichment (6-mer frequency, TF over GST control)"
same,binding signal,[9],"1.31 fold enrichment (6-mer frequency, TF over GST control)"
same,binding signal,[10],"1.27 fold enrichment (6-mer frequency, TF over GST control)"
same,binding signal,[11],"1.26 fold enrichment (6-mer frequency, TF over GST control)"
same,binding signal,[12],"1.72 fold enrichment (6-mer frequency, TF over GST control)"
same,binding signal,[13],"1.18 fold enrichment (6-mer frequency, TF over GST control)"
same,binding signal,[14],"1.28 fold enrichment (6-mer frequency, TF over GST control)"
same,binding signal,[15],"1.34 fold enrichment (6-mer frequency, TF over GST control)"
same,binding signal,[16],"1.25 fold enrichment (6-mer frequency, TF over GST control)"
same,binding signal,[17],"1.36 fold enrichment (6-mer frequency, TF over GST control)"
same,binding signal,[18],"2.4 fold enrichment (6-mer frequency, TF over GST control)"
same,binding signal,[19],"1.14 fold enrichment (6-mer frequency, TF over GST control)"
